Screens from PubChem.
hcDAF12 agonist – H. contortus DAF-12 nuclear receptor activators, primary screen, cell-based, luminescence, HEK293, lit1-tk-luc reporter. HEK293 hcDAF-12 lit1-tk-luc reporter; 0% DMSO, 100% Δ7-dafachronic acid. activation, % at 6.8 µM. 370,000 compounds, 1.4% hits;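 active = activation above the mean of all tested compounds plus 3 SD, cut at about 5.5% in these data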
hgDAF12 agonist – H. glycines DAF-12 receptor agonists, primary screen, cell-based, luminescence, HEK293, GAL4 fusion, UAS-luciferase. Nuclear hormone receptor DAF-12 (Heterodera glycines), GAL4 fusion. HEK293 GAL4-hgDAF12 UAS-luciferase reporter, agonist luminescence; normalized to butyrate control. activation, % at 6.8 µM. 370,000 compounds, 1.8% hits. AID 687014, 2013;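 active = activation above a cutoff set at the mean of all screened compounds plus 3 SD, cut at about 10% in these data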
NF-kB expr up – activators of NF-kB expression in neurons, primary screen, cell-based, HTS; human neuronal cells, NF-kB reporter expression; stronger effect = higher value; fold change at 12.5 µM; 190,000 compounds, 1.6% hits; in the data active = fold change above about 3.3
ssDAF12 agonist – S. stercoralis DAF-12 nuclear receptor activators, primary screen, cell-based, luminescence, HEK293, GRIP1 co-expression, lit1-tk-luc. HEK293 ssDAF-12/GRIP1 lit1-tk-luc reporter; % of 3 µM dafachronic acid response. Nuclear hormone receptor DAF-12 (Strongyloides stercoralis). activation, % at 6.8 µM. 370,000 compounds, 1% hits;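 active = activation above the mean over all tested compounds plus 3 SD, cut at about 0.9% in these data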
APP 5'UTR act – activators of APP 5'UTR luciferase reporter, primary screen, SH-SY5Y cells; SH-SY5Y APP 5'UTR luciferase reporter, luminescence; zero percent = DMSO vehicle wells; activation, % at 2 µM; 190,000 compounds, 1% hits; AID 1276, 2008;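 active = activation above a set limit, based on mean plus 3 SD of controls, cut at about 140% in these data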
Each line names hits and unclear results; the compound was inactive in the other large screens. This is a sample that favours compounds with a hit; in the whole collection about 3.4% have one here.

COc1cccc(-c2csc(NC(=O)Nc3ccccc3)n2)c1	none (no result: NF-kB expr up, APP 5'UTR act)
COc1ccc(CSc2nnc(C)s2)cc1F	hgDAF12 agonist 11
Cc1ccc(N(CC(=O)Nc2ccc(-c3nc4ccc(C)cc4s3)cc2)S(C)(=O)=O)cc1	hgDAF12 agonist 11.8, ssDAF12 agonist 0.9
O=C(NNC(=S)NC(=O)c1sc2ccccc2c1Cl)c1ccc(Cl)cc1	ssDAF12 agonist 1.2
O=C(NCCc1ccccc1)c1ccc2nccnc2c1	hgDAF12 agonist 11
CC(C)CN(C)Cc1c(C(=O)N2CCc3ccccc3C2)nc2ccc(Cl)cn12	NF-kB expr up 5.1
CCNC(=O)O/N=C(\C)c1sc(-c2ccc(Cl)cc2)nc1C	hgDAF12 agonist 11, NF-kB expr up 7.1, APP 5'UTR act 160
CCOC(=O)[C@]12CCCC3=C1N(CCC3)C(=O)[C@@H](CC(=O)NCCCN1CCCC1=O)C2	none (no result: NF-kB expr up, APP 5'UTR act)
CCn1ccc(C(=O)Nc2ccc(S(=O)(=O)Nc3ccccc3OC)cc2)n1	none
CC(C)N(C(N)=NC(=O)OCc1ccccc1)C(C)C	none (no result: NF-kB expr up, APP 5'UTR act)
COc1ccc(C(=O)C2(C(=O)Nc3cc(C)cc(C)c3)CC(c3ccccn3)=NO2)cc1 (centres undefined)	none (no result: NF-kB expr up, APP 5'UTR act)
Cc1ccc(-c2nc3ccc(Br)cn3c2Cc2ccsc2)cc1	hgDAF12 agonist 21, ssDAF12 agonist 1.1 (no result: NF-kB expr up, APP 5'UTR act)
Cc1nc2ccc(NC(=O)Cc3cccc(F)c3)cc2s1	none
CCOc1ccc(CN2CCN(Cc3cc4ccccc4[nH]3)CC2CCO)cc1 (centres undefined)	ssDAF12 agonist 2.0
Oc1ccc(/C=N/Nc2nccnc2Cl)cc1	hgDAF12 agonist 12
C/C(=N/NC(=O)CCCOc1ccc(Cl)cc1Cl)c1ccc(C)o1	ssDAF12 agonist 1.1
CC(COc1cc(F)cc(C#N)c1)CN1CCC(C(O)(c2ccccc2)c2ccccc2)CC1 (centres undefined)	none (no result: NF-kB expr up, APP 5'UTR act)
CCn1cc(Br)c(C(=O)Nc2cccc(Cl)c2)n1	none
C#CCN1C(=O)[C@]2(NCCc3c2[nH]c2ccc(OC)cc32)c2cc(F)ccc21	none (no result: NF-kB expr up, APP 5'UTR act)
COc1cc(NC(=O)C2CCCN(S(=O)(=O)c3cc(OC)ccc3OC)C2)cc(OC)c1 (centres undefined)	none (no result: NF-kB expr up, APP 5'UTR act)
O=C(C(=O)N1CCc2ccccc2C1)c1cn(CC(=O)N2CCOCC2)c2ccccc12	ssDAF12 agonist 1.8
c1ccc2c(Oc3ccc4c(c3)OCO4)nncc2c1	NF-kB expr up 4.3
Cn1c(=O)c2cc(S(=O)(=O)N3CCN(CCO)CC3)ccc2n(C)c1=O	none (no result: NF-kB expr up, APP 5'UTR act)
O=C(NC1=NCCS1)c1ccccc1	none (no result: NF-kB expr up, APP 5'UTR act)
NC(N)=N/N=C/c1ccc(OCc2ccccc2)cc1	none
O=C(CN1CCOCC1)Nc1ccc(-c2nc3ccccc3[nH]2)cc1	none
O=C(Cc1nc2ccccc2s1)c1ccc(O)cc1O	none (no result: hcDAF12 agonist, hgDAF12 agonist, ssDAF12 agonist)
COc1ccc(Nc2nc(C)c3ccccc3n2)cc1	hcDAF12 agonist 6.5, ssDAF12 agonist 1.1
COc1ccc(-c2cc(CS(=O)(=O)c3ccccc3)on2)cc1	hgDAF12 agonist 13
Oc1ccc(Cl)cc1CNc1ccc(Br)cn1	NF-kB expr up 4.9
Fc1ccccc1-c1n[nH]c(=S)n1N=Cc1cccc(OCc2ccccc2)c1	none (no result: NF-kB expr up, APP 5'UTR act)
O=C(c1ccc(Br)cc1)c1cc([N+](=O)[O-])ccc1N1CCCCC1	NF-kB expr up 5
CCCC[C@@H](CCCc1ccc(F)cc1)CCC(=O)N(c1ccccc1)c1ccccc1	none (no result: NF-kB expr up, APP 5'UTR act)
Nc1nc2n[nH]nc2c(=O)[nH]1	ssDAF12 agonist 1.5 (no result: NF-kB expr up, APP 5'UTR act)
CC(=O)NC(=S)Nc1sc2c(c1C#N)CCCCC2	hgDAF12 agonist 12
FC(F)(F)c1ccccc1Cc1c(-c2cccc(Br)c2)nc2c3ccccc3ccn12	hcDAF12 agonist 5.8, ssDAF12 agonist 1.4 (no result: NF-kB expr up, APP 5'UTR act)
Cc1ccc(S(=O)(=O)Nc2ccncc2)c(C)c1N(C)S(=O)(=O)c1ccc(F)cc1	hcDAF12 agonist 5.7
COC(=O)c1ccc(/C=C/c2nc3ccccc3c(=O)[nH]2)cc1	none (no result: NF-kB expr up, APP 5'UTR act)
O=C(NCc1ccccc1)C(c1ccc(-c2ccccc2)cc1)n1c(=O)c(-c2cc3ccccc3[nH]2)nc2ccccc21 (centres undefined)	ssDAF12 agonist 1.6 (no result: NF-kB expr up, APP 5'UTR act)
Cc1cccc(C(=O)Nc2ccccc2SCC(=O)Nc2ccc(C)c(Cl)c2)c1	hcDAF12 agonist 6.5
CSc1nc(O)c(C(c2ccc(O)cc2)c2c(O)nc(SC)[nH]c2=O)c(=O)[nH]1	none (no result: NF-kB expr up, APP 5'UTR act)
CC(C)c1ccc(/C=C2\SC(=O)N(CC(=O)NC3CCS(=O)(=O)C3)C2=O)cc1 (centres undefined)	hgDAF12 agonist 11 (no result: NF-kB expr up, APP 5'UTR act)
COc1ccc(Cl)cc1C(=O)Nc1ccncc1	none (no result: NF-kB expr up, APP 5'UTR act)
C=CCn1c(Cc2cccs2)nnc1SCC(=O)Nc1ccc(OCc2ccccc2)cc1	none (no result: NF-kB expr up, APP 5'UTR act)
CCCC(=O)NC(=S)Nc1sc2c(c1C(N)=O)CCC2	none
Cc1ccc2c(c1)N(CCCC(=O)N(C)Cc1ccccc1F)C(=O)CO2	none (no result: NF-kB expr up, APP 5'UTR act)
CSCC[C@H](NC(=O)c1cc([N+](=O)[O-])ccc1Cl)c1nc2ccccc2[nH]1	hcDAF12 agonist 5.9
COc1ccc(CCN2CCCC(CN(C)C(=O)c3cc(C)oc3C)C2)cc1 (centres undefined)	hgDAF12 agonist 11 (no result: NF-kB expr up, APP 5'UTR act)
Nn1c(SCC(=O)Nc2ccccc2-c2ccccc2)nnc1-c1cc(-c2ccc(F)cc2)n[nH]1	none (no result: NF-kB expr up, APP 5'UTR act)
NC(=O)c1c(NC(=O)Cn2nc(C(=O)O)c3ccccc3c2=O)sc2c1CCCC2	hgDAF12 agonist 13 (no result: NF-kB expr up, APP 5'UTR act)
CSc1nc(/C=C2\C=Nc3ccccc32)c(O)n1C	hcDAF12 agonist 6.4, ssDAF12 agonist 0.9
COc1ccc(-c2ccc(C(=O)NCC(C)C)c3occc23)c(C)c1	none (no result: NF-kB expr up, APP 5'UTR act)
C#CCNC(=O)c1cnn(-c2ccccc2)c1N	none (no result: NF-kB expr up, APP 5'UTR act)
O=C(Cn1nc(C(=O)O)c2ccccc2c1=O)Nc1ccc(Br)cc1	ssDAF12 agonist 1.1 (no result: NF-kB expr up, APP 5'UTR act)
O=C(NCCCN1CCc2ccccc2C1)C1CCN(S(=O)(=O)N2CCCC2)CC1	hcDAF12 agonist 5.8
Cc1nc2ccccn2c1C(O)(c1ccccc1)c1ccccc1	none (no result: NF-kB expr up, APP 5'UTR act)
CCOC(=O)C1=NOC(C(=O)Nc2nccs2)(C(=O)C2CC2)C1 (centres undefined)	none (no result: NF-kB expr up, APP 5'UTR act)
O=C(NCCc1ccc(Cl)cc1)c1ccc2ccccc2n1	hcDAF12 agonist 6.0 (no result: NF-kB expr up, APP 5'UTR act)
CC(=O)N1CCN(C(=O)C2CCCN(C(=O)c3ccc4c(c3)NC(=O)CS4)C2)CC1 (centres undefined)	none (no result: NF-kB expr up, APP 5'UTR act)
COc1ccc(C2=Nc3ccccc3N(C(=O)c3ccc(C)cc3)C2C(=O)Nc2c(C)cccc2C)cc1 (centres undefined)	none (no result: NF-kB expr up, APP 5'UTR act)
